Most compounds without a hit are left out; they make up all but 2.8% or so of the library.
Pol iota inh = inhibitors of human DNA polymerase iota | Q9UNA4 | Pol iota fluorescent replication assay, 10 min | Potency, µM (top dose mostly 115 µM), for inactives: at the highest dose activity, negative = inhibition, most hits filed as inhibitors | actives 1% (n = 390,000); also: potency is read from the fitted curve at half-maximal effect
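Fluorescent replication assay read twice, at 0 min and 10 min after adding 50 nM (final) substrate. Enzyme (10 nM) and compounds were first incubated 15 min at room temperature; enzyme-free buffer wells were negative controls.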
Pol eta inh = DNA polymerase eta (human) inhibition; recombinant Pol eta, fluorescent DNA replication assay; Potency, µM (series often up to 114 µM), for inactives: at the highest dose activity change, negative = inhibition, usual class: inhibitors; actives 1.2% (n = 390,000); AID 588591; also: potency is read from the fitted curve at half-maximal effect; % is scaled to controls: 0 for no effect and ±100 for the full control effect
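Pol eta (10 nM) was preincubated with compounds for 15 min at room temperature, after which fluorescent replication substrate (50 nM final) was added to start the reaction. Fluorescence was read kinetically at 0 and 10 min.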
POLK inh = DNA polymerase kappa (human) inhibition; Potency, µM (series often up to 107 µM), inactives show at the top dose activity, negative = inhibition, hits mostly inhibitors; actives 0.53% (n = 400,000); Q9UBT6; purified Pol kappa, fluorescent DNA synthesis assay, 10 min; also: potency is read from the fitted curve at half-maximal effect; % is scaled to controls: 0 for no effect and ±100 for the full control effect
Target sequence (Q9UBT6 whole entry, looked up): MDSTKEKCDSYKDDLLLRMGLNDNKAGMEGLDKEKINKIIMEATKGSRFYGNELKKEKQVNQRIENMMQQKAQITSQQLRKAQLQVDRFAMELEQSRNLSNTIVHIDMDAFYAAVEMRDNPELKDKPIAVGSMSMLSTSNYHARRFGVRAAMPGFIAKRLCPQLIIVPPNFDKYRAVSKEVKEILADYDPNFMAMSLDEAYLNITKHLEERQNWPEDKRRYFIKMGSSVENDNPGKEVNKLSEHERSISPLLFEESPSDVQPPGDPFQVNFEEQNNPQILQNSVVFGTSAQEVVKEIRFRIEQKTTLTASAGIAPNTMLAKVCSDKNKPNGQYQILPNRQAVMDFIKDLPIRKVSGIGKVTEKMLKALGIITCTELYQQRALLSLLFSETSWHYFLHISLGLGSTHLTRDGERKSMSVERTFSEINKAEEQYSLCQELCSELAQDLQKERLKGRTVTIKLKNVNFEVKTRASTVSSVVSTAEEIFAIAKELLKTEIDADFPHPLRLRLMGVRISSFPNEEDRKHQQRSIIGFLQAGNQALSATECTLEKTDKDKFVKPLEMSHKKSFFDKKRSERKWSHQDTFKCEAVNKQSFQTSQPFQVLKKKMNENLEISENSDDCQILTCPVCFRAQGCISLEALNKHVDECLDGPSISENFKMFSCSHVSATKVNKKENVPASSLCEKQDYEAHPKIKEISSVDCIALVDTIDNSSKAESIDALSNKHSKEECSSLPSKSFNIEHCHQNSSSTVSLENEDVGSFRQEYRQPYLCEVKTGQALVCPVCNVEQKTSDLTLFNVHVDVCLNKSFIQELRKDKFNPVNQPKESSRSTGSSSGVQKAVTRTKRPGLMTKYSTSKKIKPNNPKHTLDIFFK
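Here, compound and 10 nM enzyme are combined for 15 min at room temperature; adding 50 nM substrate (final) starts DNA synthesis, tracked by fluorescence at 0 and 10 min against buffer-only wells.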
PI5P4Ka inh = blocks human PI5P4K alpha kinase activity. PI5P4Kalpha enzyme, ADP-Glo luminescence, 60 min; stronger effect = lower value. max response, %. AID 652105. actives 1.2% (n = 330,000); active = max response of -50% or lower; inconclusive = between -30% and -50%; inactive = -30% or higher; also: value at the top dose of about 77 µM; % is scaled to controls: 0 for no effect and ±100 for the full control effect
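Enzyme plus substrate dispensed, test compounds pinned in, then ATP (5 microM final) added. After 60 min at RT, ADP-Glo reagent 1 for 45 min and reagent 2 for 30 min preceded luminescence imaging.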
POLB inh = inhibitors of human DNA polymerase beta; Pol beta primer extension/strand displacement, fluorescence kinetic; AID 485314; Potency, µM (doses to about 114 µM), inactives show top-dose activity change, negative = inhibition, most hits filed as inhibitors; P06746; actives 1.3% (n = 340,000); also: potency is read from the fitted curve at half-maximal effect; % is scaled to controls: 0 for no effect and ±100 for the full control effect
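Preincubation: enzyme (10 nM) with compound, 15 min, RT. Reaction: substrate added to 50 nM final. Reads: 0 and 10 min. Analysis: normalized, Hill fit.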
WRN helicase inh = blocks human WRN helicase | AID 651768 | Potency, µM (top dose mostly 114 µM), without a hit: top-dose activity change, negative = inhibition, hits mostly inhibitors | actives 0.46% (n = 360,000) | WRN helicase unwinding, fluorescent forked duplex, kinetic; also: potency is read from the fitted curve at half-maximal effect; % is scaled to controls: 0 for no effect and ±100 for the full control effect; nearly all actives have a fitted effect of over 55% in size
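Kinetic red-fluorescence monitoring (525/598 nm) tracks WRN helicase activity after 100 nM fluorophore-quencher forked duplex and 2 mM ATP are added to 20 nM enzyme pretreated 15 min at room temperature with compound.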
* marks the source's active call; other numbers are inactive results; u = inconclusive; x = not tested or not shown; [ ] = another dose, or the depositor's remark. Unless noted, calls follow the shape of the dose curve; as a rule, active = well fitted curve in the direction sought with a large enough effect; inconclusive = small, poorly fitted or top-dose-only effect, or another doubt; inactive = no such curve, though single readings can be large; an effect the other way counts as inactive or inconclusive.

SMILES	Pol iota inh	Pol eta inh	POLK inh	PI5P4Ka inh	POLB inh	WRN helicase inh
O=C(O)CCc1cccc2ccccc12	34.3%	x	8.8%	x	x	x
COc1ccccc1NCC(=O)c1ccc(Cl)cc1	36.9%	u	-2.8%	-0.1	89.1µM*	-4.4%[57.1 µM]
O=S(=O)(c1ccc(OC(F)(F)F)cc1)N1CCN(c2nc(-c3cccs3)nc3ccccc23)CC1	15.2%	x	-1.9%	x	x	x
COC(=O)c1ccc2c(c1)C(C)(C)C(/C=C/c1ccccc1O)=[N+]2C	28.2µM*	18.5%	35.5µM*	x	u	56.2µM*
Cc1occc1C(=O)Nc1cccc(C(=O)O)c1	u	-12.4%	-1.7%	x	-4.9%	2.9%
O=C(CN1C(=O)S/C(=C\c2ccc(Cl)cc2)C1=O)NNC(=O)c1ccccc1O	u	u	-35.9%	-1.4	50.1µM*	u
Oc1ccc(NCc2ccccc2OCc2ccccc2)cc1	7.08µM*	u	-10.8%	-19.2	4.9%	-17.5%
CC(C)(C)C(=O)Nc1ccc(S(=O)(=O)N2CCC(c3nc4ccccc4[nH]3)CC2)cc1	15.5%	-9.9%	-13.3%	-13.5	x	-4.5%
COc1ccc(S(=O)(=O)N2CCN(c3ccccc3F)CC2)cc1-c1noc(C)n1	88.3%	-14.3%	-16.9%	x	8.91µM*	x
COC(=O)CSc1nc(-c2ccccc2)nc2ccc(F)cc12	11.5%	4.4%	-14.8%	7.9	-2.4%	3.5%
Fc1ccc(-n2cc(-c3ccccc3)c3c(=S)nc[nH]c32)cc1	79.4µM*	-28.5%	u	u	3.5%	-3.7%
COc1cc(OC)cc(C(=O)Nc2ccc(NC(=O)c3ccco3)c(Cl)c2)c1	25.1µM*	u	-13.9%	0.0	u	-2.5%
CC1(C)C(=O)Nc2ccccc2N1C(=O)CSc1nnc2ccccn12	u	u	u	-18.7	31.6µM*	-9.6%[57.1 µM]
Cc1c(Cl)cccc1-n1nnc(-c2nc(-c3ccc4c(c3)OCO4)no2)c1C	0.6%	x	26.7%	x	0.0%	x
Cc1c(NS(=O)(=O)c2cc(C(=O)NCCN(C)C)ccc2Cl)c(=O)n(-c2ccccc2)n1C	u	-25.7%	u	-7.3	44.7µM*	-16.5%
CC1CCN(C(=O)CN2C(=O)C(=O)N(C)C2=O)c2ccccc2S1 (stereo unspecified)	8.3%	3.7%	-18.2%	4.5	x	-7.1%
CCOC(=O)C1=C(C)N=c2s/c(=C/c3ccc(OCC(=O)O)cc3)c(=O)n2C1c1cc(OC)c(OC)c(OC)c1 (stereo unspecified)	67.5%	-1.2%	-6.1%	-22.0	-15.8%	u
O=[N+]([O-])c1cccc2c[nH]nc12	x	x	12.6µM*	x	x	x
NC(=O)c1ccc(N=C2C(=O)Nc3ccc([N+](=O)[O-])cc32)cc1	u	20µM*	-9.0%	5.4	u	4.0%
O=C(CCN1Cc2ccccc2C1)c1ccc2c(c1)OCCO2	22.5%	-5.3%	-3.6%	x	28.7%	-18.0%
Cc1noc(-c2ccc(N3CCCCC3C)c([N+](=O)[O-])c2)n1 (stereo unspecified)	-11.9%	-18.5%	-11.6%	x	39.8µM*	x
NC(=O)CC(NC(=O)Cc1cccc2ccccc12)c1ccc(NC2CCN(Cc3ccccc3)CC2)c([N+](=O)[O-])c1 (stereo unspecified)	-28.0%	-3.0%	-7.4%	-4.2	50.1µM*	-12.8%
Oc1ccc(CNc2ccccc2)c2cccnc12	-1.0%	-0.2%	6.8%	-55.2*	3.1%	-2.6%
CC(C)CC(NC(=O)CNC(=O)C1O[C@@H]2OC(C)(C)O[C@@H]2[C@H]2OC(C)(C)O[C@@H]12)C(=O)O (stereo partly specified)	25.9%	-13.2%	-3.7%	-1.2	19.9%	5.4%
C/C(=N\NC(=O)c1ccc(CN2CCc3ccccc3C2)cc1)c1ccccc1O	40.4%	-14.9%	-9.8%	-87.1*	37.5%	-33.0%
SMILES	Pol iota inh	Pol eta inh	POLK inh	PI5P4Ka inh	POLB inh	WRN helicase inh
N#Cc1c(SCC(=O)Nc2ccccc2C(F)(F)F)sc2c(O)cc(=O)[nH]c12	31.6µM*	u	u	u	-15.7%	-2.7%[11.6 µM]
CNc1ccc(-c2cccc(C#N)c2)cn1	x	x	x	3.1	x	1.1%
Nc1ncc([N+](=O)[O-])cc1S(=O)(=O)c1ccccc1	16.0%	-15.8%	1.1%	-1.1	x	4.7%
CCN(CC)c1ccc(C(=C2C=CC(=[N+](CC)CC)C=C2)c2ccccc2)cc1	8.4%	-10.4%	-3.3%	-29.5	x	44.7µM*
C=CCn1c(Sc2ncc([N+](=O)[O-])s2)n[nH]c1=O	10µM*	-7.0%	-7.2%	-8.8	-1.1%	-35.1%
CCOc1ccc(/C=C/C(=O)N(CC)CC(=O)Nc2ccc3c(c2)OCCO3)cc1OCC	7.8%	-25.4%	-8.3%	4.7	18.6%	-29.6%
Clc1ccc(-c2csc3ncnc(Sc4nnnn4-c4ccccc4)c23)cc1	-3.0%	x	5.6%	x	x	x
CC1CCCCC12NC(=O)N(CC(=O)N1CCN(C(=O)c3ccco3)CC1)C2=O (stereo unspecified)	-13.7%	-3.1%	-4.5%	-7.5	x	1.5%
CC1=C(C(=O)OCc2ccccc2)C(c2ccc3ccccc3c2)NC(=O)N1CCCC(=O)O (stereo unspecified)	u	4.2%	8.5%	-101.3*	u	3.4%
Cc1ccc(-c2csc(NC(=S)NC(=O)/C=C/c3ccco3)n2)cc1	50.1µM*	-2.6%	u	x	3.8%	-21.8%
N#C/C(=C/c1ccc(-c2ccc([N+](=O)[O-])cc2)o1)C(=O)Nc1nc(-c2cccs2)cs1	u	u	u	-65.7*	x	u
CC(C)(C)n1ncc2c(=O)n(Cc3ccc(-c4ccccc4C#N)cc3)cnc21	20.2%	x	13.0%	x	x	x
CCOC(=O)c1ccc(NC(=O)c2c(NCc3sccc3C)sc3c2CCCCC3)cc1	u	-27.3%	-7.9%[60.1 µM]	x	u	x
O=C(COC(=O)c1cc(S(=O)(=O)N2CCOCC2)ccc1F)Nc1ccccc1C(F)(F)F	x	-18.5%	x	3.5	x	-2.3%
CCOc1ccc(NC(=O)CSc2nc(-c3cccc(Cl)c3)nc3c2Cc2c(CO)cnc(C)c2O3)cc1	-7.1%	0.0%	-2.1%	x	33.4%	x
O=c1c2cc3c(cc2n(Cc2ccc(F)cc2)c(=O)n1Cc1nc(-c2ccccc2)no1)OCO3	10.5%	1.6%	-2.7%	x	-1.1%	x
Cc1cnc2c3c(cc(Cl)c2c1)-c1ccccc1S(=O)(=O)N3	28.2µM*	x	79.4µM*	x	x	x
CC(C)=NNc1cc([N+](=O)[O-])cc2c1C(=O)N(C)S2=O (stereo unspecified)	-18.9%	-6.5%	-3.8%	-4.2	-0.7%	5.6%
Cc1ccc(-n2c(CCc3nc4ccccc4[nH]3)n[nH]c2=S)cc1	18.2%	-5.5%	-6.4%	-57.9*	-1.0%	-34.9%
O=C(c1cccc(Cl)c1Cl)N(Cc1ccco1)Cc1cccs1	-2.0%	x	-1.8%	x	x	x
c1ccc(Nc2nc(-c3ccc4c(c3)OCO4)nc3ccccc23)cc1	x	x	-7.9%[60.1 µM]	x	x	x

From PubChem
